The source of these data is PubChem BioAssay (EPA / NIEHS).

The source made the active and inactive calls. The calls were made as follows: active = hit-call score of the fitted dose curve at least 0.9, where 1 is the maximum; inactive = score below 0.9.

Assay [1] can be described thus: APR_HepG2_P-H2AX_72hr: Apredica 72-hour HepG2 Assay for H2AX Phosphorylation (AID 2282916).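 Also: phospho-histone H2A.x immunostain intensity per cell marking DNA damage.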 To be noted: imaging, actives raise or lower the signal. Summed up: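 HepG2 cells treated 72 h at 0.39–200 uM, 0.5% DMSO final, duplicates. Formaldehyde-fixed, Triton-permeabilised, immunostained for phospho-H2A.x with Hoechst; fluorescence imaged at 20x, bidirectional fit versus DMSO.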

Assay [2] is described as follows: APR_HepG2_MitoMembPot_72hr: Apredica 72-hour HepG2 Assay for Mitochondrial Membrane Potential (AID 2282917). The conditions noted are these: imaging, actives raise or lower the signal. Summed up:
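HepG2 cells dosed 72 hr with compound at 0.39–200 uM in duplicate, 0.5% v/v DMSO final. Mitochondria stained with 250 nM MitoTracker Red CMXRos for 30 min before formaldehyde fixation, imaged by high-content fluorescence; bidirectional fit versus DMSO.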

A short description of assay [3]: APR_HepG2_MitoticArrest_72hr: Apredica 72-hour HepG2 Assay for Mitotic Arrest (AID 2282918). The conditions noted are these: high-content imaging, actives raise or lower the signal. Summed up:
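HepG2, 72 hr exposure, 0.39–200 uM in duplicate, 0.5% v/v DMSO final. Formaldehyde-fixed, Triton-permeabilized, anti-phospho-histone H3/FITC plus Hoechst. ArrayScan imaging at 20x; curves fit bidirectionally against DMSO baseline.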

A short description of assay [4]: APR_HepG2_MicrotubuleCSK_72hr: Apredica 72-hour HepG2 Assay for Microtubule CSK Stabilty (AID 2282919). To be noted: HepG2 microtubule cytoskeleton, high-content imaging, actives raise or lower the signal. The procedure, abridged:
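HepG2 cells were exposed 72 hr to compound at 0.39–200 uM in duplicate (0.5% DMSO final), then fixed and permeabilized. Alpha-tubulin immunofluorescence was imaged by high-content microscopy, with bidirectional fitting against DMSO and taxol as positive control.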

Assay [5] in a line: APR_HepG2_P-H2AX_24hr: Apredica 24-hour HepG2 Assay for H2AX Phosphorylation (AID 2282920). To be noted: high-content imaging, actives raise or lower the signal. Summed up: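 HCS fluorescence imaging of phospho-H2A.x immunostain (with Hoechst 33342 nuclear counterstain) in HepG2 after 24 hr compound exposure; 10 concentrations, 0.39–200 uM, duplicate wells, 0.5% v/v DMSO. Gain or loss of signal fitted relative to DMSO baseline.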

Assay [6] is described as follows: APR_HepG2_StressKinase_72hr: Apredica 72-hour HepG2 Assay for Stress Kinase (AID 2282921). The conditions noted are these: HepG2 stress kinase (phospho-c-Jun) imaging, actives raise or lower the signal. The procedure, abridged:
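HepG2 cells treated 72 hr with 0.39–200 uM compound, 0.5% v/v DMSO, duplicate wells. After formaldehyde fixation and Triton permeabilization, stained with anti-phospho-c-Jun (1:500) and Cy3 secondary, imaged at 20x. Fitted in both directions against DMSO.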

Assay [7] can be described thus: APR_HepG2_StressKinase_24hr: Apredica 24-hour HepG2 Assay for Stress Kinase (AID 2282922). To be noted: HepG2 stress kinase (phospho-c-Jun) imaging, actives raise or lower the signal. Summed up: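 HepG2 cells exposed 24 h to 0.39–200 uM compound in duplicate (0.5% v/v DMSO final). Cells fixed in 3.7% formaldehyde, permeabilized and immunostained for phospho-c-Jun; read by high-content fluorescence imaging, fitted bidirectionally against DMSO.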

Assay [8] is described as follows: APR_HepG2_MitoMass_72hr: Apredica 72-hour HepG2 Assay for Mitochondrial Mass (AID 2282924).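 Also: MitoTracker Red CMXRos stain intensity per cell imaged as mitochondrial mass.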 To be noted: high-content imaging, actives raise or lower the signal. Summed up: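 HepG2 cells dosed 72 hr at 0.39–200 uM (0.5% DMSO), in duplicate. MitoTracker Red CMXRos 250 nM loaded 30 min before formaldehyde fixation; high-content fluorescence imaging, bidirectional fit versus DMSO.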

A short description of assay [9]: APR_HepG2_NuclearSize_72hr: Apredica 72-hour HepG2 Assay for Nuclear Size (AID 2282925). To be noted: high-content imaging, actives raise or lower the signal. The procedure, abridged: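 HepG2 cells dosed 72 h at 0.39–200 uM (10 concentrations, duplicate) in 0.5% v/v DMSO final. Fixed, Hoechst 33342-stained nuclei imaged; nuclear diameter measured by automated image analysis. Bidirectional fit versus DMSO.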

Assay [10] in a line: APR_HepG2_p53Act_72hr: Apredica 72-hour HepG2 Assay for p53 Activation (AID 2282923).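 Also: average cellular p53 protein immunofluorescence intensity in HepG2 cells.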 To be noted: high-content imaging, actives raise or lower the signal. Summed up: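 HepG2 cells exposed 72 h to 0.39–200 uM in 0.5% DMSO, duplicates. Fixed, permeabilized cells immunostained for p53 (Cy5) with Hoechst; imaged at 20x, fluorescence analyzed bidirectionally against DMSO.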

Take `Nc1c(Cl)cc([N+](=O)[O-])cc1Cl`: the molecule was called inactive in [1], in [2], in [3], in assay [4], in [5] and in assay [6]. The molecule was classed as inactive in assay [7], in assay [8] and in assay [9].
Turning to `COP(=O)(NC(C)=O)SC` (configuration not stated), the molecule was classed as inactive in assay [1], in assay [2], in assay [3], in assay [4], in assay [5] and in assay [6]. The outcome in assay [7], in assay [10], in [8] and in [9] was inactive.
In the case of `CCOP(=O)(SC(C)CC)N1CCSC1=O` (configuration not stated), the call in assay [1], in assay [2], in assay [3], in assay [4], in assay [5] and in [6] was inactive. The molecule was classed as inactive in assay [7], in assay [8] and in assay [9].
In the case of `CCc1cccc(CC)c1N(COC)C(=O)CCl`, the result in assay [1], in [3], in [4], in assay [6], in [7] and in assay [8] was inactive. Also, the outcome in assay [9] was inactive. Moreover, the AC50 in [2] is 31.1 µM (active); in assay [5], 70.7 µM (active).
Take `Cc1ccn2nc(S(=O)(=O)Nc3c(F)cccc3F)nc2n1`: the call in assay [1], in [2], in [3], in [4], in assay [5] and in [6] was inactive. In addition, the outcome in [7], in assay [8] and in assay [9] was inactive.
For `CCCSP(=O)(OCC)SCCC`, the result in assay [1], in [2], in assay [3], in assay [4], in [5] and in [6] was inactive. Further, the molecule was called inactive in assay [7], in [8] and in [9].
In the case of `CCc1cnc(C2=NC(C)(C(C)C)C(=O)N2)c(C(=O)O)c1` (configuration not stated), the call in assay [1], in assay [2], in assay [3], in assay [4], in assay [5] and in assay [6] was inactive. Besides, the call in assay [7], in assay [8] and in [9] was inactive.
Take `COP(=O)(OC)OC(Br)C(Cl)(Cl)Br` (configuration not stated): the result in assay [1], in assay [2], in assay [3], in [4], in [6] and in [8] was inactive. Besides, the molecule was called inactive in assay [9]. For the same molecule, the values for the AC50 in assay [5] and in assay [7] were 33.4 µM (active) and 32.5 µM (active), respectively.
As to `C[Si](Cn1cncn1)(c1ccc(F)cc1)c1ccc(F)cc1`, the result in [1], in assay [2], in assay [3], in assay [4], in assay [5] and in assay [6] was inactive. Also, the molecule was called inactive in assay [7], in assay [10], in assay [8] and in assay [9].
For the molecule `CC1(C(=O)Nc2ccc(O)c(Cl)c2Cl)CCCCC1`, the result in assay [1], in [2], in [3], in assay [5], in assay [6] and in assay [7] was inactive. Moreover, the outcome in assay [10], in assay [8] and in assay [9] was inactive. Moreover, the concentration at half-maximal activity (AC50) in assay [4] is 91.7 µM (active).
On to `CCOP(=O)(OCC)Oc1cc(C)nc(C(C)C)n1`, for which the call in assay [1], in assay [2], in [3], in assay [4], in [5] and in [6] was inactive. Moreover, the outcome in assay [7], in assay [10], in [8] and in [9] was inactive.
`CCOP(=S)(OCC)SCCSCC`: the call in assay [1], in assay [2], in assay [3], in assay [4], in assay [5] and in [6] was inactive. In addition, the molecule was classed as inactive in assay [7], in assay [10], in assay [8] and in [9].
With `O=C(O)c1cc(Oc2ccc(C(F)(F)F)cc2Cl)ccc1[N+](=O)[O-]`, the call in [1], in [2], in [3], in [4], in assay [5] and in assay [6] was inactive. For the same molecule, the outcome in [7], in assay [8] and in [9] was inactive.
As to `CCOC(=O)COc1cc(-c2nn(C)c(OC(F)F)c2Cl)c(F)cc1Cl`, the molecule was classed as inactive in [1], in [2], in assay [3], in assay [4], in assay [5] and in [6]. Moreover, the molecule was classed as inactive in assay [7], in [10], in assay [8] and in assay [9].
On to `CCOP(=S)(OCC)Oc1cc(C)nc(C(C)C)n1`, for which the result in assay [1], in [2], in assay [3], in assay [4], in [5] and in assay [6] was inactive. Besides, the call in assay [7], in assay [10], in assay [8] and in assay [9] was inactive.
As to `CC(=NC#N)N(C)Cc1ccc(Cl)nc1`, the result in [1], in assay [2], in [3], in [4], in assay [5] and in assay [6] was inactive. Further, the outcome in assay [7], in assay [10], in assay [8] and in assay [9] was inactive.
Regarding `CCCOc1nn(C(=O)NS(=O)(=O)c2ccccc2C(=O)OC)c(=O)n1C`, the call in assay [1], in assay [2], in [3], in assay [4], in assay [5] and in assay [6] was inactive. Also, the call in assay [7], in [10], in assay [8] and in [9] was inactive.
For `CCOC(=O)CC(SP(=O)(OC)OC)C(=O)OCC` (configuration not stated), the molecule was classed as inactive in assay [1], in assay [2], in [3], in assay [4], in [5] and in assay [6]. Also, the call in assay [7], in assay [10], in assay [8] and in assay [9] was inactive.
